In the OligoGym collection one finds sensor-assay potency score (higher = more potent) data, which are given here for 40 sequences.
Further: reference of the scale not given here.

One test deals with ACTL6A. In words: pooled miR-30 sensor sort-seq; sequence = guide strand. To be noted: shRNA.
Regarding TTACACTGCCATAGAGACCTGG, the sensor-assay potency score (higher = more potent) was -0.411. On the same count and under the same terms, then TAATTGTGCCAAGACCTCGTAA, with -0.587. On the same count and under the same terms, the result for AATAGCTTGGAAACTATCCCAG reads -0.568. The sequence TTACACATATAATTGTGCCAAG yielded a sensor-assay potency score (higher = more potent) of -1.42. For the sequence TAGTAATAAAGTCTCCAGCAAG, the sensor-assay potency score (higher = more potent) was -1.21. Same read-out and setting: the result for TAGTATTCCACGGTGCCTCTGA reads 0.0107; that for ATAGCTTGGAAACTATCCCAGT, -0.733; that for TTTTCTGAGACAGCTCTCTATT, -0.807. Consider TTGTGTTTCCTGATAACCCCTT, for which the sensor-assay potency score (higher = more potent) is 0.282. The same measure, in the same setting: then TTAGTATCTATGTAGTAGGTGG, with 0.198. In turn, TTGTGGTGACAACATGACTGAC gave a sensor-assay potency score (higher = more potent) of -0.897. Sequence TTGCTCTAGTATTCCACGGTGC returned a sensor-assay potency score (higher = more potent) of -0.281. For the sequence TTGACATGCATTTTGTAGGTAT, the sensor-assay potency score (higher = more potent) was 0.179. For TGACTGACTCCTAACATTGTGT, the sensor-assay potency score (higher = more potent) was -0.541. Still for that read-out and setting: then TCCTTCTTCATATTCTTGCTTG, with -0.909. With TTGAATCTGACACTTGAAGTAC, the sensor-assay potency score (higher = more potent) was -0.0659. Same read-out and setting: the result for TAACCTGAGGCAACTTCTCTTT reads -0.605. In turn, TAGTGTTCAAACATTAACTCTG displayed a sensor-assay potency score (higher = more potent) of 0.293. As to TTTGCAATCAATTTCAACCGCA, the sensor-assay potency score (higher = more potent) turned out to be 0.585. The same measure, in the same setting: then TTTGCTCTAGTATTCCACGGTG, with -0.0557; and TTGCTTGGAAATCCACATCTGT, with -0.451; and TACACTGCCATAGAGACCTGGT, with -0.00757.

A further test addresses ACTR3B. Described as above. To be noted: shRNA.
For the sequence TTCATCAACAACATCTGAGATG, the sensor-assay potency score (higher = more potent) is -0.638. Sequence TTTAAAAACCACTTGCTCCATG showed a sensor-assay potency score (higher = more potent) of -0.231. On the same count and under the same terms, the result for TACTGTTTGATCCACTTCCGGG reads -0.539; that for TTACATAACCTTCTGCCACTGG, 0.166. With TATAACAAACTTCTTCTGGTTG, the sensor-assay potency score (higher = more potent) is -0.5. Same read-out and setting: the result for TTCTGCAAGATACTCTCTGTTT reads -0.433; that for TACTTCATCAACAACATCTGAG, 0.487; that for TTACTTCATCAACAACATCTGA, -0.87. TACGACATTCTTATACAGCGGG came in with a sensor-assay potency score (higher = more potent) of -0.141. The sequence TTGATCGCATTGATACCCGTGT had a sensor-assay potency score (higher = more potent) of -0.213.

TTGAGCTTGGTCAACTACCTTT gave a sensor-assay potency score (higher = more potent) of -0.378. As for TCTATAACAAACTTCTTCTGGT, the sensor-assay potency score (higher = more potent) was found to be 0.599.

A further test has as its target ACYP1. The test is described as above. To be noted: shRNA.
TCCAACTTCAAGATGACTTTTT came in with a sensor-assay potency score (higher = more potent) of -1.37. In turn, TAATATTAACACACAATAGTTC came in with a sensor-assay potency score (higher = more potent) of -0.41. Consider TGTGTGATTTAGGACTTCCTCT, for which the sensor-assay potency score (higher = more potent) is -0.445. Regarding TATTAACACACAATAGTTCTAT, the sensor-assay potency score (higher = more potent) was 0.336. Sequence TCGATGTGTGATTTAGGACTTC registered a sensor-assay potency score (higher = more potent) of -0.511. With TTCCTGCATATGACGCACCTTG, the sensor-assay potency score (higher = more potent) was -0.872.
